HSD17B inhib: qHTS Assay for Inhibitors of HSD17B4, hydroxysteroid (17-beta) dehydrogenase 4; 3-hydroxyacyl-CoA dehydrogenase type-2 (Homo sapiens), Q99714; recombinant HSD17B10, NADH fluorescence kinetic; Potency, µM (series often up to 57.1 µM), usual class: inhibitors; 7.6% of 75,000 active; AID 893, 2007;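 further: the protocol describes HADH2 (HSD17B10) and not the HSD17B4 of the title; nearly all actives have a fitted effect of over 70% in size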
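Enzyme plus compound, 15 min room temperature; substrate mix added (NAD+ 1 mM, beta-hydroxybutyryl-CoA 90 uM final); plates read kinetically for NADH fluorescence. HADH2 was His-tagged, E. coli-derived, 20 nM.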
HADH2 inhib: qHTS Assay for Inhibitors of HADH2 (Hydroxyacyl-Coenzyme A Dehydrogenase, Type II) | 3-hydroxyacyl-CoA dehydrogenase type-2 (Homo sapiens), Q99714 | recombinant HADH2, NADH fluorescence, beta-hydroxybutyryl-CoA | Potency, µM (titrated, usually from 57.1 µM), actives largely listed as inhibitors | 3.4% of 73,000 active; further: nearly all actives have a fitted effect of over 60% in size
Target sequence (Q99714 whole entry, looked up, one chain of several): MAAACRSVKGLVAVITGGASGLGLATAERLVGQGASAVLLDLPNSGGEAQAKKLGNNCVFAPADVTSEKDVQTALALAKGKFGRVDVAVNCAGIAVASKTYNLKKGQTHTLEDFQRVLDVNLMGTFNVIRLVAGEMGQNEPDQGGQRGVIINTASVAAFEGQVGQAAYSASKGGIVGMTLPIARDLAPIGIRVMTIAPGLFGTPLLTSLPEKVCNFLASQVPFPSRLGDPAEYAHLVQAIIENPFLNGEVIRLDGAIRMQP
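NADH fluorescence (ex 360/em 450 nm) read every 30 s for 4 min; activity taken as last-minus-first time point difference. Enzyme 20 nM, NAD+ 1 mM, beta-hydroxybutyryl-CoA 90 uM, pH 9.0 Tris buffer.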
AID923: qHTS Assay for Allosteric/Competitive Inhibitors of Caspase-1: Spectroscopic Profiling in AFC Spectral Region | AID 923, 2007 | compound fluorescence, AFC spectral region (405/520 nm) | 1.1% of 75,000 active | Potency, µM (series often up to 57.5 µM), actives largely listed as activators
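Baseline compound fluorescence (AFC region, 405 nm ex/520 nm em) taken from the intercept of kinetic reads with 50 nM caspase-1 and 5 uM Ac-WEHD-AFC; normalized to an on-plate AFC standard curve; compounds titrated up to 57 uM.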
4MU fluor: qHTS Assay for Spectroscopic Profiling in 4-MU Spectral Region | compound autofluorescence, 340/450 nm, 4-MU equivalents; active compounds read high | 11% of 59,000 active | max dye-equivalent concentration, M; in the data active means max dye-equivalent concentration above about 10 nM; inconclusive means mostly about 1.1 nM to 9.6 nM
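Compounds in 100 mM Tris, pH 8.0, incubated 15 min at room temperature, then fluorescence read at 340 nm excitation/450 nm emission. Signal converted to 4-MU dye-equivalent concentration using an on-plate six-point 4-MU standard curve.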
CRE-bla Fsk: Cell signaling CRE-BLA (Fsk stim). 2.5% of 71,000 active. Potency, µM (top dose mostly 38.2 µM), most hits filed as activators. CHO CRE-bla reporter (cAMP response element driving beta-lactamase), forskolin EC10, beta-lactamase ratio. AID 662, 2007; active means well fitted activation curve with a large enough effect in the signal ratio, with a control signal flat, not every such curve was filed as active; inconclusive means small, poorly fitted or top-dose-only effect, or effect the other way, or a change in a side signal; the % refers to the signal ratio
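Cells were plated overnight at 37 °C, exposed to compound titrations plus EC10 NKH 477 for 3 h, then given CCF4 dye for 2 h at room temperature. Blue/green (460/530 nm) ratio was converted to %Activity and AC50 values calculated.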
A350 fluor: qHTS Assay for Spectroscopic Profiling in A350 Spectral Region; Compound autofluorescence, 340/450 nm, Alexa 350 dye-equivalents; active compounds read high; max dye-equivalent concentration, M; 11% of 59,000 active; in the data active means max dye-equivalent concentration above about 10 nM; inconclusive means mostly about 1.1 nM to 9.6 nM
Each line names hits and unclear results; the compound was inactive in the other large screens. Only some compounds are listed: those with a hit (about 14% of all), similar ones and a draw of the others. Unless noted, the call rests on the fitted dose curve; in most records, active means well fitted curve in the direction sought with a large enough effect; inconclusive means small, poorly fitted or top-dose-only effect, or another doubt; inactive means no such curve, though single readings can be large; an effect the other way counts as inactive or inconclusive.

CCSc1nc2c(c(=O)[nH]1)C(c1ccccn1)C1=C(CC(C)(C)CC1=O)N2 (stereo not drawn)	HSD17B inhib 31.6µM, 4MU fluor 1.79e-06M, A350 fluor 2.07e-06M
CCN(C(=O)CN1CCN(c2ccc(OC)cc2)CC1)c1c(N)n(Cc2ccccc2)c(=O)[nH]c1=O	4MU fluor inconclusive, A350 fluor 1.31e-08M
Cc1ccc(-c2nn3c(C)nnc3s2)cc1NC(=O)c1ccc(-c2cccc(Cl)c2)o1	4MU fluor 1.35e-08M, CRE-bla Fsk inconclusive, A350 fluor 1.67e-08M
Cc1ccc(C(=O)CSc2ccccn2)cc1	HADH2 inhib 3.16µM
COc1cccc(Nc2nc(-c3sc(N)nc3C)cs2)c1	HADH2 inhib 7.94µM, CRE-bla Fsk inconclusive
O=C1CCCC2=C1C(c1ccncc1)c1c(nc(SCc3ccccc3)[nH]c1=O)N2 (stereo not drawn)	HSD17B inhib inconclusive, 4MU fluor 1.36e-07M, A350 fluor 1.5e-07M
CCOCCN1CCN(c2c(C)c(C)nc3cc(-c4cc(OC)cc(OC)c4)nn23)CC1	HSD17B inhib 25.1µM, 4MU fluor 1.09e-08M, CRE-bla Fsk 3.16µM, A350 fluor inconclusive
O=C(CN1C(=O)COc2ccccc21)NCCCN1CCc2ccccc2C1	4MU fluor 1.58e-08M, CRE-bla Fsk inconclusive, A350 fluor 1.52e-08M
Cc1ccc(-c2nn3c(C)nnc3s2)cc1NC(=O)c1ccc(Br)o1	CRE-bla Fsk inconclusive (no result: 4MU fluor, A350 fluor)
Cc1ccc(C2C3=C(CCCC3=O)Nc3nc(SCC(=O)NCc4ccco4)[nH]c(=O)c32)cc1 (stereo not drawn)	HSD17B inhib 20µM, HADH2 inhib inconclusive, 4MU fluor 3.56e-07M, CRE-bla Fsk inconclusive, A350 fluor 3.86e-07M
CC(=O)OC[C@@H]1O[C@H](C/C=N\OC[C@@H](O)COCc2ccco2)C=C[C@@H]1OC(C)=O	none (no result: 4MU fluor, CRE-bla Fsk, A350 fluor)
Cc1nnc2sc(-c3ccc(NC(=O)c4ccc(-c5ccc(Br)cc5)o4)cc3)nn12	HSD17B inhib 25.1µM, 4MU fluor 2.69e-07M, CRE-bla Fsk inconclusive, A350 fluor 2.62e-07M
COc1cc(NC(=O)c2ccc(-c3ccc(Br)cc3)o2)ccc1NC(=O)C(C)C	4MU fluor 3.66e-08M, CRE-bla Fsk inconclusive, A350 fluor 3.35e-08M
COCCN1CCN(c2c(C)c(C)nc3cc(-c4cccc(OC)c4)nn23)CC1	4MU fluor inconclusive, A350 fluor inconclusive
CN(C)/C=N/c1c(C#N)cnn1-c1ncnc2sc(-c3ccccc3)cc12	HSD17B inhib inconclusive, 4MU fluor 4.91e-08M, A350 fluor 4.42e-08M
CO[C@]12CC(COC(=O)c3cncc(Br)c3)CN(C)[C@@H]1Cc1cn(C)c3cccc2c13 (stereo partly drawn)	none (no result: HADH2 inhib, 4MU fluor, CRE-bla Fsk, A350 fluor)
O=C(c1cc2ccccc2oc1=O)N(Cc1ccco1)CC1CCCO1 (stereo not drawn)	A350 fluor inconclusive
Cc1nnc2sc(-c3cccc(NC(=O)c4ccc(-c5cccc(Cl)c5)o4)c3)nn12	HSD17B inhib 31.6µM, HADH2 inhib 7.94µM, 4MU fluor 1.98e-08M, A350 fluor 1.66e-08M
O=C(c1cccc(F)c1)N1CCC[C@@]2(CCN(Cc3ccccc3)C2)C1	none
Cc1ccc(-c2nn3c(C)nnc3s2)cc1NC(=O)c1ccc(-c2ccc(Cl)cc2Cl)o1	HSD17B inhib 31.6µM, 4MU fluor 1.04e-07M, CRE-bla Fsk inconclusive, A350 fluor 1.17e-07M (no result: HADH2 inhib)
CCN1C(=O)[C@H]2[C@H]3[C@H](O)[C@H](O)C/C(=N/OC[C@@H]4O[C@H](c5ccccc5)C=C[C@@H]4Oc4ccc(OC)cc4)[C@@H]3CC[C@@H]2C1=O	none (no result: 4MU fluor, CRE-bla Fsk, A350 fluor)
Nc1nc(SCC(=O)NCc2ccco2)[nH]c(=O)c1-c1ccccc1	none
CCSc1nc2c(c(=O)[nH]1)C(c1ccncc1)C(C(=O)OC(C)C)=C(C)N2 (stereo not drawn)	4MU fluor inconclusive, CRE-bla Fsk inconclusive, A350 fluor inconclusive
